From the supplement of paper PMC8047044
Where a name gives a salt, the structure may show the parent alone. ± gives the standard deviation of the averaged measurements.

tested on: Neuro-2a; assay: neurite formation score, plate-normalized to DMSO control mean 5.04 (score (0-8 scale)); higher = more or longer neurites; settings: 1 µM
Method: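 Neuro-2a mouse neuroblastoma cells in PLL-coated 96-well plates were pre-treated for 1 h in DMEM(+) with each kinase inhibitor at 1 µM, then switched to serum-free DMEM(-) with inhibitor to induce neurite outgrowth and fixed about 2-3 h later. Three blinded observers scored neurite formation from 0 (no neurites) to 8 (long neurites on almost all cells).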

Compound | neurite formation score
C=CC(=O)Nc1ccc(CN2C(=O)N(c3cc(OC)cc(OC)c3)Cc3cnc(Nc4ccc(N5CCN(C)CC5)cc4)nc32)cc1 | 4.63
CN(C)C/C=C/C(=O)Nc1cc2c(Nc3ccc(F)c(Cl)c3)ncnc2cc1O[C@H]1CCOC1 [Afatinib (BIBW2992)] | 3.57
CCN(CC)CCNC(=O)c1c(C)[nH]c(/C=C2\C(=O)Nc3ccc(F)cc32)c1C [Sunitinib] | 5.63
CCn1c(N)c(C(=O)NC)c(=O)c2ccc(C#CC(C)(O)COC)nc21 (stereo not given) | 4.54
C#Cc1cccc(Nc2ncnc3cc(OC)c(OCCCCCCC(=O)NO)cc23)c1 | 4.36
COc1cc(CCc2cc(NC(=O)c3ccc(N4CC(C)NC(C)C4)cc3)n[nH]2)cc(OC)c1 (stereo not given) | 3.9
O=C(Nc1nc2cccc(-c3ccc(CN4CCS(=O)(=O)CC4)cc3)n2n1)C1CC1 | 4.88 ± 0.58
O=C1NCCSc2c1sc1ccc(O)cc21 | 3.69
O=C(NOCC(O)CO)c1cc(Br)c(F)c(F)c1Nc1ccc(I)cc1F (stereo not given) | 4.57
O=c1c(O)c(-c2ccc(O)c(O)c2)oc2cc(O)cc(O)c12 [Quercetin] | 4.54
CN(C)CCCn1cc(C2=C(c3c[nH]c4ccccc34)C(=O)NC2=O)c2ccccc21 | 5.24
Cn1cc(-c2ccc3ncc(Cc4ccc5ncccc5c4)n3n2)cn1 | 4.63
Cc1cn(-c2cc(NC(=O)c3ccc(C)c(Nc4nccc(-c5cccnc5)n4)c3)cc(C(F)(F)F)c2)cn1 [Nilotinib(AMN-107)] | 4.57
CNC(=O)c1nn(C)c2c1C(C)(C)Cc1cnc(Nc3ccc(N4CCN(C)CC4)cc3)nc1-2 | 3.29
O=C(O)c1ccc(Nc2ncc3c(n2)-c2ccc(Cl)cc2C(c2c(F)cccc2F)=NC3)cc1 | 3.47
N#CCNC(=O)c1ccc(-c2ccnc(Nc3ccc(N4CCOCC4)cc3)n2)cc1 | 4.69
COc1cc2nccc(Oc3ccc(NC(=O)NC4CC4)c(Cl)c3)c2cc1C(N)=O [Lenvatinib (E7080)] | 4.57
Nc1nc(NCCNc2ncc(-n3ccnc3)c(-c3ccc(Cl)cc3Cl)n2)ccc1[N+](=O)[O-] | 5.29
CCOc1cc2ncc(C#N)c(Nc3ccc(OCc4ccccn4)c(Cl)c3)c2cc1NC(=O)/C=C/CN(C)C [Neratinib (HKI-272)] | 3.47
COc1cc2nccc(Oc3ccc(NC(=O)C4(C(=O)Nc5ccc(F)cc5)CC4)cc3)c2cc1OC | 3.57

Compound | neurite formation score
NC(=O)Nc1cc(-c2cccc(F)c2)sc1C(=O)N[C@H]1CCCNC1 | -0.431
CNC(=O)c1cc(Oc2ccc(NC(=O)Nc3ccc(Cl)c(C(F)(F)F)c3)cc2)ccn1 [Sorafenib Tosylate] | 4.57
CN1CCN(c2ccc(Nc3cc(-c4cccc(-n5ccc6cc(C7CC7)cc(F)c6c5=O)c4CO)cn(C)c3=O)nc2)CC1 | 5.63
O=C(Nc1ccc(CN2CCOCC2)cc1)c1ccc(-c2cccc(Cl)c2)o1 | 4.9
OCCn1cc(-c2ccc3c(c2)CC/C3=N\O)c(-c2ccncc2)n1 | 3.69
Oc1cccc(-c2nc(N3CCOCC3)c3oc4ncccc4c3n2)c1 | 5.24
CC(C)NC[C@@H](C(=O)N1CCN(c2ncnc3c2[C@H](C)C[C@H]3O)CC1)c1ccc(Cl)cc1 | 4.24
Oc1ccc2ccccc2c1SSc1c(O)ccc2ccccc12 | 3.88
COc1c(OCCCN2CCOCC2)ccc2c3n(c(=NC(=O)c4cnc(N)nc4)nc12)CCN3 [BAY 80-6946 (Copanlisib)] | 4.14
CCCCCCCCCCCCCCCCOP(=O)([O-])OCC[N+](C)(C)C [Miltefosine] | 5.63
CCN1CCN(Cc2ccc(Nc3ncc(F)c(-c4cc(F)c5nc(C)n(C(C)C)c5c4)n3)nc2)CC1 | 4.57
Cc1c(F)cc(C(=O)NC2CC2)cc1-c1ccc(C(=O)NCC(C)(C)C)cn1 [Losmapimod] | 5.21
CO[C@@H](C(=O)N1Cc2[nH]nc(NC(=O)c3ccc(N4CCN(C)CC4)cc3)c2C1)c1ccccc1 | 3.69
Nc1cc(C(F)(F)F)c(-c2cc(N3CCOCC3)nc(N3CCOCC3)n2)cn1 | 5.24
COc1cc(C(=O)NC2CCN(C)CC2)ccc1Nc1ncc2c(n1)N(C1CCCC1)CC(F)(F)C(=O)N2C | 4.29
NCC(=O)Nc1ccc(-n2nc(C(F)(F)F)cc2-c2ccc3c(ccc4ccccc43)c2)cc1 | 5.57
COc1ccc(Cl)cc1NC(=O)Nc1cc(C)nc2ccccc12 | 3.91
O=c1cc(CN2CCOCC2)occ1OCCCCCSc1ccnc2cc(C(F)(F)F)ccc12 | 4.21
CCc1cnn2c(NCc3ccc[n+]([O-])c3)cc(N3CCCC[C@H]3CCO)nc12 | 3.14
CN1CCN(c2ccc(C(=O)Nc3n[nH]c4ccc(Cc5cc(F)cc(F)c5)cc34)c(NC3CCOCC3)c2)CC1 [Entrectinib] | 2.54
